# Assay results: PubChem BioAssay (NCATS)
# “And” between values parts separate entries of the source, which are not always exact repeats. Equal entries are not always repeated. A number with no mark means an inactive call. Inconclusive results are not listed. The source made the active and inactive calls. Unless noted, calls come from the whole dose curve; as a rule, active = well fitted curve in the direction sought with a large enough effect; inconclusive = small, poorly fitted or top-dose-only effect, or another doubt; inactive = no such curve, though single readings can be large; an effect the other way counts as inactive or inconclusive.
# Tests used:
# [1] = target: Peroxisome proliferator-activated receptor alpha (Homo sapiens) (UniProt Q07869); test: qHTS assay for small molecule agonists of the peroxisome proliferator-activated receptor alpha (PPARalpha) signaling pathway (AID 651778); settings: PathHunter PPARalpha complementation, chemiluminescence, 6 h; max response: stronger effect = higher value; note: potency is the fitted concentration of half-maximal effect; for max response: % of control where 0% means no effect
# Peroxisome proliferator-activated receptor alpha (Homo sapiens), sequence (Q07869 whole entry, looked up): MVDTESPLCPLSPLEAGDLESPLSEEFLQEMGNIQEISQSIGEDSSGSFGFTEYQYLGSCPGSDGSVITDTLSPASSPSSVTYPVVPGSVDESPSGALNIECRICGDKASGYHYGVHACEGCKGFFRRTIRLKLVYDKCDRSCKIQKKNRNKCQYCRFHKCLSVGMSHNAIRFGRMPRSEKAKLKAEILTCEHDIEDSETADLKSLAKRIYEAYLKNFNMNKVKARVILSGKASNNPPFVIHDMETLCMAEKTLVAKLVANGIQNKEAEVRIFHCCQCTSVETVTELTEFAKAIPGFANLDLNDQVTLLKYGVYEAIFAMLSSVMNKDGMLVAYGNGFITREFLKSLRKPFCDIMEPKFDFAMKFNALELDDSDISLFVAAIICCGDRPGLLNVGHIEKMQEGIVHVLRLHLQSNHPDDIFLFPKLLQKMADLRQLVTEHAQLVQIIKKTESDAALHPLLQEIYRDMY
# Method in brief: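 Chemiluminescence from complemented enzyme reported PPARalpha activation in cells after 6 hr of compound treatment at 37 C. The detection reagent was incubated for 60 min at room temperature, and compounds were scored as agonists.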
# [2] = qHTS assay for small molecule agonists of the antioxidant response element (ARE) signaling pathway measured by Nrf2-dependant transcriptional activity (AID 720636; active = well fitted curve in the direction sought with a large enough effect in the repeat runs; an effect the other way counts as inactive or inconclusive; note: potency is the fitted concentration of half-maximal effect;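 for activation: HepG2 cells with an ARE-driven luciferase reporter; % of control where 0% means no effect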); settings: ARE-luc HepG2, Nrf2 luciferase reporter, 16 h; series mostly up to 92.4 µM
# Method in brief: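 ONE-Glo luminescence, read 30 min after reagent addition at room temperature, reflected ARE reporter activity in HepG2 cells that had been incubated with compound for 16 hr at 37 C in 1% dialyzed FBS.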
# [3] = target: Nuclear receptor ROR-gamma (Homo sapiens) (UniProt P51449); test: qHTS assay for small molecule antagonists of the retinoid-related orphan receptor gamma (ROR-gamma) signaling pathway (AID 651802); settings: ROR-gamma antagonist cell reporter assay; series mostly up to 92.2 µM; note: nearly all actives have a fitted effect of over 60% in size; note: potency is the fitted concentration of half-maximal effect
# Nuclear receptor ROR-gamma (Homo sapiens), sequence (P51449 whole entry, looked up): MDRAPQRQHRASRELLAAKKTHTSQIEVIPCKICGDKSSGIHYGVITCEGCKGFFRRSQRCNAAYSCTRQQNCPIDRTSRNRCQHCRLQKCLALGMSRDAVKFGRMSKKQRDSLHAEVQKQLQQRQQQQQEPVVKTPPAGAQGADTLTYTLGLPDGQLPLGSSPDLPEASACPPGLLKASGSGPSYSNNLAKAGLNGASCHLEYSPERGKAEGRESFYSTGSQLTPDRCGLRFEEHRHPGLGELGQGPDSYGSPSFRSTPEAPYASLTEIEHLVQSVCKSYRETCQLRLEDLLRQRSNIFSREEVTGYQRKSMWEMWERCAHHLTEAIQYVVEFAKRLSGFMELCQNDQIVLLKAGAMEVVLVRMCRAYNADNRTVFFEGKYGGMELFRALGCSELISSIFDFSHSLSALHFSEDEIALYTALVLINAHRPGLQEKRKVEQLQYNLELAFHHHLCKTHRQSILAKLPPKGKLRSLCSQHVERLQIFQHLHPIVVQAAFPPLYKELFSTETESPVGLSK
# Method in brief: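 Luciferase read-out: ONE-Glo luminescence after 30 min at room temperature, following 16hr doxycycline induction at 37C, 5% CO2 of CHO cells with TET-inducible ROR and RORE-LUC reporter; decreased luminescence = reduced reporter activity.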
# [4] = qHTS assay for environmental chemicals that activate the Aryl hydrocarbon Receptor (AhR) signaling pathway (AID 651777); settings: 1A2-DRE human hepatoma cells, luciferase, 24 h; activation: stronger effect = higher value; note: nearly all actives have a fitted effect of over 15% in size; note: potency is the fitted concentration of half-maximal effect; for activation: % of control where 0% means no effect
# Method in brief: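 Following a 24 hr incubation with test chemicals at 37 C and 5% CO2, 1A2-DRE human hepatoma cells received One-Glo reagent; after 30 min at room temperature, luciferase output reflected CYP1A2 induction via AhR.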
# [5] = target: Arylsulfatase A (Homo sapiens) (UniProt P15289); test: qHTS screen for enhancers of Arylsulfatase A (ASA1): LOPAC Validation Assay (AID 720538); settings: ASA enzyme activity, LOPAC qHTS enhancer assay; series mostly up to 57.5 µM; note: potency is the fitted concentration of half-maximal effect
# Arylsulfatase A (Homo sapiens), sequence (P15289 whole entry, looked up): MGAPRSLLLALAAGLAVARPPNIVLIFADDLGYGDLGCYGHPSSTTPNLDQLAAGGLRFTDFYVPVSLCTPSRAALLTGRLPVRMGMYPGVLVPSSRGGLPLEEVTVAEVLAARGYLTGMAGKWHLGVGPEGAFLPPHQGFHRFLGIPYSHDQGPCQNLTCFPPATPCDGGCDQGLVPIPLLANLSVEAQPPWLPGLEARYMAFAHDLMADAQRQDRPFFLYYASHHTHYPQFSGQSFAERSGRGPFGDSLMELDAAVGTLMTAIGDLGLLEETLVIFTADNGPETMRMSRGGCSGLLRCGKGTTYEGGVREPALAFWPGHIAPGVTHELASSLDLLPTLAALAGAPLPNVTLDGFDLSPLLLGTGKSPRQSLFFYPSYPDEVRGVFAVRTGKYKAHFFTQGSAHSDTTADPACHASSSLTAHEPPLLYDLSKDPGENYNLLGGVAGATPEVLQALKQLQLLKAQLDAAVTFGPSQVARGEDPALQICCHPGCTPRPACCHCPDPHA
# Method in brief: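 MLD patient fibroblasts (SV40, ASA-I179S), 1536-well; adhere 6 hrs; cpd 48h, 37 degree C, 5% CO2; pNCS 0.5mM final in lysis buffer, 14h RT; stop 1N NaOH final; fluor. Ex525/Em598.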
# [6] = qHTS for compounds that reverse cellular toxicity of Amyloid beta (A-beta) peptide in yeast: LOPAC Validation Assay (AID 720559); settings: yeast expressing A-beta; series mostly up to 46.1 µM;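 note: plate controls were DMSO for no effect and equimolar ferric chloride plus clioquinol rescue for full effect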
# Method in brief: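 Medium dispensed, compounds pinned, A-beta yeast suspension added; plates held at 30 C for 48 hr; absorbance measured at 600 nm to gauge growth; values scaled between DMSO and FeCl3/clioquinol (equimolar) controls.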
# [7] = qHTS for Activators of Parkin Expression: LOPAC Validation Assay (NLuc Reporter) (AID 720572; note: potency is the fitted concentration of half-maximal effect); settings: Parkin promoter NanoLuc reporter cells, luminescence; series mostly up to 46.1 µM
# Method in brief: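 Compound effects on Parkin promoter activity were measured as NanoLuc luminescence after 24 h at 37 C. The neuronal reporter line also carried FLuc, which was read first. LOPAC compounds were tested at 7 concentrations, with normalization to DMSO (0%) and positive control (100%).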
# [8] = qHTS for Activators of Parkin Expression: LOPAC Validation Assay (FLuc Reporter) (AID 720573); settings: Cell line, PRKN promoter firefly luciferase reporter, vehicle wells = 0, positive control = 100%; series mostly up to 46.1 µM
# Source text: Parkin is an E3 ubiquitin ligase localized in the cytosol of cells expressed in many tissues, including brain, skeletal muscle, heart and liver tissues. One hour after stress induction by mitochondrial uncouplers (which mimic mitochondria damage by decreasing the mitochondrial inner membrane electrochemical gradient that is used to produce ATP), Parkin translocates from the cytosol to mitochondria in many cultured cell types, including neurons and HeLa cells. Administration of other mitochondrial poisons, such as Paraquat and azide in cells lacking mitochondrial DNA (mtDNA), induces Parkin translocation to mitochondria. […] It was proposed that Parkin (together with Pink1) mediates a mitochondrial quality control pathway to maintain organelle population fidelity by removing damaged mitochondria. Understanding the normal physiologic role of Parkin (and Pink1) may uncover novel treatment strategies for sporadic Parkinson's disease patients with mutation in these genes.
# A cell based qHTS in 1536 well format was developed assess modulation of Parkin expression using a neuronal cell line that stably expresses a stably expresses a luminescent coincidence reporter (FLuc and NLuc reporters) behind the Parkin promoter. The LOPAC library is used to validate the assay for quantitative high-throughput screening. The data herein reports the signal from the FLuc reporter. An increase in this signal = activation of Parkin expression. For this assay , a positive control normalized signal increase corresponding to a high quality qHTS curve class in both luminescent channels is the desired outcome for this assay.
# NIH Chemical Genomics Center [NCGC]
# NIH Molecular Libraries Probe Centers Network [MLPCN]
# Assay Submitter (PI): Richard Youle, National Institute of Neurological Disorders and Strokes (NINDS), NIH
# [1] Narendra, D., et al., Parkin is recruited selectively to impaired mitochondria and promotes their autophagy. J Cell Biol, 2008. 183(5): p. 795-803.
# [2] Suen, D.F., et al., Parkin overexpression selects against a deleterious mtDNA mutation in heteroplasmic cybrid cells. Proc Natl Acad Sci U S A, 2010. […] 11835-40.
# [3] Cheng K, Inglese J. A coincedence reporter-gene system for high-throughput screening. Nat Methods. 2012: 9(10);937
# Five microliters (1,500 cells/well) of the Parkin coincidence reporter cells were seeded to 1536 well assay plates (Greiner Catalog # 789173-F) and incubated at 37 C, 5% CO2 for 24 hours. Compounds (23 nL) were pinned using the Kalypsys robotic system equipped with 1536 pin head adaptor in 7-point dose response. The assay plates were incubated for additional 24 hr at 37 C, 5% CO2 followed by a volume reduction in each well to 2 uL using an automated plate washer/aspirator. Following the volume reduction,2 uL of FLuc detection reagent and plates were incubated for 10 minutes at room temperature. The FLuc luminescence signal was obtained using the PerkinElmer ViewLux plate imager and then 2 uL of NanoLuc detection reagent was added to the plates. After another 10 minute incubation, NanoLuc signal was obtained using the PerkinElmer ViewLux plate imager as before. Data from each channel was normalized to DMSO (neutral control) and the positive control compounds (100%).
# [9] = target: Tyrosine-protein kinase Yes (Homo sapiens) (UniProt P07947); test: qHTS for small molecule inhibitors of Yes1 kinase: Primary Screen (AID 686947); settings: Yes1 kinase biochemical qHTS inhibition; series mostly up to 76.9 µM;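 note: plate controls were DMSO with enzyme for no effect and no-enzyme DMSO wells for full effect; nearly all actives have a fitted effect of over 60% in size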
# Tyrosine-protein kinase Yes (Homo sapiens), sequence (P07947 whole entry, looked up): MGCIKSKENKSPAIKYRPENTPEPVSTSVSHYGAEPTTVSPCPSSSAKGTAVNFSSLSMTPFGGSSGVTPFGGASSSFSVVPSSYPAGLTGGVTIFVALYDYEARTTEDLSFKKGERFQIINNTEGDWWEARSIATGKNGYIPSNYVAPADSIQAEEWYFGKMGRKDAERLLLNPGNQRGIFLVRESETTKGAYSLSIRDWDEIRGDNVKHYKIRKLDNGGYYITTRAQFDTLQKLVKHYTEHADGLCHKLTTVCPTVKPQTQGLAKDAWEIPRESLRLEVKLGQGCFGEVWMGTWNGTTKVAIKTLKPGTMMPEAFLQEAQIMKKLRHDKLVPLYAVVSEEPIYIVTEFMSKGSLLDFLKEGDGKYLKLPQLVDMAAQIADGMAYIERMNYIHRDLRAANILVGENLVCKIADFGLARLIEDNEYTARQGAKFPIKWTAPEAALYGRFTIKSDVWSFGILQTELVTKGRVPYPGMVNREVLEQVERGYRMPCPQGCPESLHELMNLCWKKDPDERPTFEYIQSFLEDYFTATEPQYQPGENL
# Method in brief: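 In this qHTS format, inhibition is expressed relative to DMSO controls with enzyme (maximum) and without enzyme (minimum). The 60 min room-temperature reaction uses 0.1 mM ATP, with ADP detected by luminescence.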
# [10] = qHTS for small molecule inhibitors of Yes1 kinase: Counter Assay (AID 686950); settings: series mostly up to 76.9 µM;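 note: no kinase present so only ADP-Glo detection of a fixed ADP amount is tested; luminescence from ADP-Glo reporting ADP in a fixed ATP and ADP mixture; 0% = DMSO wells with ATP plus ADP and -100% = ATP-only wells without ADP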
# Source text: The Src family of non-receptor protein tyrosine kinases contains nine members, including Yes1, Src, Fyn, Lyn, and […]. These kinases have important roles in a variety of cellular functions, such as cell proliferation, survival, and differentiation. Src, the most well characterized member of this family, has been previously identified as a proto-oncogene. […] In melanoma, it has been shown that Yes1, and not other family members, such as Src, is functionally involved in the malignant phenotype. Additionally, a recent study examining the downregulation of Yes1 by shRNA found significant effects on cell survival/growth for basal-like and Her2-positive breast cancers. Despite the potential for Yes1 to be a target for the above-described cancers, there are very few reports on the identification of potent and selective inhibitors of Yes1 kinase. […]
# Two microliter of buffer (columns 1-48) are dispensed into Greiner, white solid-bottom 1536-well assay plates. […] The amount of ADP is then quantified by the ADP-Glo Kit (Promega, Madison, WI). First, 2 uL of the first kit reagent is added, and the reaction is incubated for 45 minutes; then, 4 uL of the second kit reagent are added and the reaction is incubated for 30 minutes at which time the luminescence is read on a Viewlux plate reader (Perkin-Elmer, Waltham, MA). […]
compound,measurement,setting,value
CCCCCCCCC(=O)NCc1ccc(O)c(OC)c1,max response,[1],1.45%
same,Potency,[2],inactive
CCCCCCCCCCCCCCCC[n+]1ccccc1,Potency,[3],1.19 µM (active)
same,Potency,[2],inactive
CNC(=O)Oc1cccc2ccccc12,Potency,[4],39.8 µM (active) and 35.5 µM (active)
same,max response,[1],-0.498% and -1.3%
same,Potency,[3],inactive
COCC(=O)N(c1c(C)cccc1C)C(C)C(=O)OC (stereo not drawn),activation,[4],3.48%
same,max response,[1],-1.66%
same,Potency,[2],inactive
CCOC(=O)Nc1ccc(NCc2ccc(F)cc2)nc1N,Potency,[5],inactive
COC(=O)C1=CCCN(C)C1,Potency,[5],inactive
same,outcome,[6],inactive
same,Potency,[7],inactive
same,outcome,[8],inactive
C=CCOC(Cn1ccnc1)c1ccc(Cl)cc1Cl (stereo not drawn),activation,[4],11.9% and 13.2%
same,max response,[1],-1.42% and 0.577%
same,Potency,[2],inactive
CCNc1nc(Cl)nc(NCC)n1,activation,[4],-1.55%
same,max response,[1],-1.73%
same,Potency,[2],inactive
O=C(CCl)c1ccc(Cl)cc1Cl,activation,[4],0.547%
same,max response,[1],-0.884%
same,Potency,[3],7.5 µM (active)
CC[n+]1c(-c2ccccc2)c2cc(N)ccc2c2ccc(N)cc21,activation,[4],11.3%
same,max response,[1],-2.33%
same,Potency,[3],inactive
same,Potency,[2],inactive
CC(=O)[C@@]1(O)CC[C@H]2[C@@H]3CCC4=CC(=O)CC[C@]4(C)[C@H]3CC[C@@]21C,Potency,[5],inactive
Oc1c(Br)cc(Br)cc1Br,activation,[4],1.96% and 1.41%
same,Potency,[1],39.8 µM (active) and 35.5 µM (active)
same,Potency,[2],inactive
C[C@H]1C(=O)O[C@@H]2CCN3CC=C(COC(=O)[C@](C)(O)[C@]1(C)O)[C@H]23,activation,[4],-2.28%
same,max response,[1],0.361%
same,Potency,[2],inactive
COP(=O)(OC)C(O)C(Cl)(Cl)Cl (stereo not drawn),activation,[4],1.53%
same,max response,[1],-2.06%
CCOP(=S)(OCC)O/N=C(\C#N)c1ccccc1,activation,[4],9.33%
same,max response,[1],-3.05%
Cc1ccc(N=CN(C)C=Nc2ccc(C)cc2C)c(C)c1,Potency,[2],inactive
NC(=O)CN1CCCC1=O,Potency,[5],inactive
same,outcome,[6],inactive
same,Potency,[7],inactive
same,outcome,[8],inactive
COC(=O)C1=C(C)NC(C)=C(C(=O)OC)C1c1ccccc1[N+](=O)[O-],Potency,[7],23.1 µM (active)
O=C(NC(=O)c1c(F)cccc1F)Nc1cc(Cl)c(OC(F)(F)C(F)C(F)(F)F)cc1Cl (stereo not drawn),activation,[4],0.163%
same,max response,[1],14.7%
same,Potency,[2],inactive
Oc1ccc(Cl)cc1Sc1cc(Cl)ccc1O,Potency,[3],15 µM (active)
same,Potency,[2],inactive
NC(N)=NC(=O)c1nc(Cl)c(N)nc1N,Potency,[5],inactive
C[C@@H]1C[C@@H]([C@H](O)CC2CC(=O)NC(=O)C2)C(=O)[C@@H](C)C1,max response,[1],-1.34% and -7.61% and -0.958%
same,Potency,[3],150 nM (active) and 237 nM (active)
same,Potency,[2],inactive
CCC(=O)O[C@H]1CC[C@H]2[C@@H]3CCC4=CC(=O)CC[C@]4(C)[C@H]3CC[C@]12C,activation,[4],-0.665%
same,max response,[1],-1.43%
same,Potency,[2],inactive
CC[C@H]1CN2CCc3cc(OC)c(OC)cc3[C@@H]2C[C@@H]1C[C@H]1NCCc2cc(OC)c(OC)cc21,outcome,[8],inactive
N#Cc1nn(-c2c(Cl)cc(C(F)(F)F)cc2Cl)c(N)c1S(=O)C(F)(F)F (stereo not drawn),activation,[4],2.36%
same,max response,[1],-0.478%
same,Potency,[2],inactive
CN(C)C(=S)SSC(=S)N(C)C,activation,[4],8.11% and 11.6%
same,max response,[1],-9.79% and -7.98%
same,Potency,[3],5.31 µM (active)
same,Potency,[2],42.2 µM (active)
Nc1c2ccccc2nc2ccccc12,Potency,[4],31.6 µM (active)
COP(=S)(OC)Oc1ccc(Sc2ccc(OP(=S)(OC)OC)cc2)cc1,activation,[4],6.46%
same,max response,[1],7.57%
O=c1n(Cl)c(=O)n(Cl)c(=O)n1Cl,activation,[4],0.752%
same,max response,[1],-0.0703%
same,Potency,[2],inactive
C[N+](C)(C)CCCCCCCCCC[N+](C)(C)C,Potency,[5],2.69 µM (active)
O=C(O)c1nn(Cc2ccc(Cl)cc2Cl)c2ccccc12,outcome,[9],inactive
same,outcome,[10],inactive
same,Potency,[5],inactive
same,outcome,[6],inactive
same,Potency,[7],inactive
same,outcome,[8],inactive
CCCCCCCCCCCC[N+](C)(C)CCOc1ccccc1,activation,[4],-2.77%
same,max response,[1],-0.963%
same,Potency,[3],10.6 µM (active)
same,Potency,[2],inactive
Brc1c(NC2=NCCN2)ccc2nccnc12,Potency,[5],inactive
Oc1ccc(Cl)cc1Cc1cc(Cl)ccc1O,max response,[1],4.36%
same,Potency,[2],inactive
COc1ccc(C(=O)N2CCCC2=O)cc1,Potency,[5],inactive
same,outcome,[6],inactive
same,Potency,[7],inactive
same,outcome,[8],inactive
COP(=O)(OC)OC=C(Cl)Cl,activation,[4],2.56% [middle of 4 runs]
same,max response,[1],-1.1% [middle of 4 runs]
same,Potency,[3],inactive
same,Potency,[2],inactive
